High-throughput results: PubChem BioAssay, National Center for Advancing Translational Sciences (NCATS)
Six1-Eya2 inh: inhibitors of human Six1/Eya2 interaction; AlphaScreen GST-Six1/His-Eya2 binding, biochemical; active compounds read low; activity change, % (test concentration not listed); 0.56% of 360,000 active; in the data active = activity change below about -65%; inconclusive = mostly about -30% to -63%
Target sequence (O00167 whole entry, looked up): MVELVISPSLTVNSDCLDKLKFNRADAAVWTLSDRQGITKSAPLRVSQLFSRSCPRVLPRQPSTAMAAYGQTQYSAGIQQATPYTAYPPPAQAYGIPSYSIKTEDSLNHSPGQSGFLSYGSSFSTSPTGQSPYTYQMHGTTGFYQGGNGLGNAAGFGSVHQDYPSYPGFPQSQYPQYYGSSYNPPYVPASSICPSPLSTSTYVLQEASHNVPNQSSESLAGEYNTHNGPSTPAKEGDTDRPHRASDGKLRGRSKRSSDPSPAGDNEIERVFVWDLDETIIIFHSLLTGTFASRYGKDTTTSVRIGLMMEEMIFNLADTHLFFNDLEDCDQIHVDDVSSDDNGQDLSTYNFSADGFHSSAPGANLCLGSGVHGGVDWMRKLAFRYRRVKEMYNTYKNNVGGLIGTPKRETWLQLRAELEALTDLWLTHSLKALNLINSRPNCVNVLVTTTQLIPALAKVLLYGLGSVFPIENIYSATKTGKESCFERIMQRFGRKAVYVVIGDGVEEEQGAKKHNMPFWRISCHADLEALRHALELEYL
Target sequence (Q15475 whole entry, looked up): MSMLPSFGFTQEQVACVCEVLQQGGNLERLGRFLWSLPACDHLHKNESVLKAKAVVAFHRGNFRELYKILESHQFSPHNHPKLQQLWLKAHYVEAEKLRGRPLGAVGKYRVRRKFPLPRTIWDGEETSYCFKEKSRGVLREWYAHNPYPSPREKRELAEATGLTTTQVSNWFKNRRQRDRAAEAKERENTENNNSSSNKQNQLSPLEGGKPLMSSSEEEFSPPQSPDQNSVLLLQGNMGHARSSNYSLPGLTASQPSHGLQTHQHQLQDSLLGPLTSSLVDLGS
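GST-Six1 + His-Eya2 (5X stock: 250/500 nM); Tris pH 8.0, 300 mM NaCl, 0.05% BSA, 0.02% Tween 20; GSH donor/Ni acceptor beads; 1 h 37 °C dark; AlphaScreen readout.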
HP1b chromo inh: HP1-beta chromodomain-methylated histone interaction inhibition. 0.56% of 390,000 active. AlphaScreen HP1-beta / biotin-H3K9me3 peptide binding. Potency, µM (doses to about 114 µM), usual class: inhibitors; note: nearly all actives have a fitted effect of over 70% in size
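AlphaScreen: HP1-beta (50 nM) preformed 30 min with biotin-H3(1-18)K9me3 peptide (50 nM) in PBS pH 7.4, 0.01% Tween-20. Compound added for 30 min at RT, then streptavidin donor/nickel chelate acceptor beads (10 ug/mL) for 30 min.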
JMJD2A Tudor: inhibitors of human JMJD2A Tudor domain; O75164; Potency, µM (doses to about 114 µM), actives largely listed as inhibitors; AID 504339; AlphaScreen JMJD2A-Tudor / H3K4me3 peptide binding; 4.4% of 390,000 active; note: nearly all actives have a fitted effect of over 50% in size
BAZ2B block: inhibitors of human BAZ2B bromodomain; Q9UIF8; AlphaScreen BAZ2B-H3K14Ac peptide displacement; Potency, µM (doses to about 114 µM), hits mostly inhibitors; 4.4% of 360,000 active; note: nearly all actives have a fitted effect of over 60% in size
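AlphaScreen luminescence quantifies BAZ2B engagement of H3K14Ac peptide; the protein and biotinylated peptide are both at 50 nM final, buffer PBS pH 7.4 with 0.01% Tween-20, all steps at room temperature.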
CtBP-E1A blk: inhibitors of CtBP/E1A interaction; 0.49% of 340,000 active; AlphaScreen GST-E1A/His-CtBP binding, 1536-well; active compounds read low; activity change, % (no concentration beside the values); AID 651724; in the data active = activity change below about -65%; inconclusive = mostly about -30% to -63%
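Steps: dispense buffer (Tris pH 8.0, NaCl 300 mM, TCEP 1 mM, BSA, Tween 20); add 5X protein mix (GST-E1A, His-CtBP, 125 nM each); pin 23 nL compound; 2 h at 37 °C, dark; add 5X beads (50 ug/mL); 1 h; read.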
G9a inh: blocks human histone lysine methyltransferase G9a; Potency, µM (top dose mostly 102 µM), most hits filed as inhibitors; 8.8% of 350,000 active; G9a H3K9 monomethylation, AlphaScreen, 2 h; Q96KQ7; note: nearly all actives have a fitted effect of over 75% in size
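AlphaScreen read-out: biotin-H3K9 peptide (500 nM) methylation by 20 nM enzyme with 20 uM SAM, 2 h at room temperature after 15 min compound preincubation; anti-monomethyl H3K9 antibody plus donor/acceptor beads, 10 min dark.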
Large screens that a line does not name were inactive; ! = not confirmed by another sample. Hits are enriched below; roughly 10% of the tested compounds scored in any of these assays. Unless noted, calls come from the whole dose curve; as a rule, active = well fitted inhibition curve with a large enough effect; inconclusive = small, poorly fitted or top-dose-only effect; inactive = no such curve, though single readings can be large or run the other way.

O=C(N/N=C/c1cccnc1)c1sc2ccccc2c1Cl	none (no result: G9a inh)
C=CCn1cccc(C(=O)Nc2ccc(F)cc2)c1=O	none (no result: CtBP-E1A blk)
CCOC(=O)C1CCCN(C(=O)c2cc(S(=O)(=O)Nc3ccccc3OC)ccc2C)C1 (stereo not given)	none
COc1ccc(C)cc1NC(=O)c1c2c(nc3ccccc13)C(=O)N(C1CCCCC1)C2	BAZ2B block inconclusive (no result: Six1-Eya2 inh, CtBP-E1A blk)
COc1cc(CNCc2ccc(OC)cc2OC)cc(OC)c1	JMJD2A Tudor 28µM, BAZ2B block inconclusive (no result: CtBP-E1A blk)
C=CC(C)(C)O[C@@H]1O[C@H](CO)[C@@H](O)[C@H](O)[C@H]1O	none
CN(C)S(=O)(=O)c1ccc(Cl)c(NC(=O)COC(=O)c2ccc3c(c2)NC(=O)CS3)c1	G9a inh inconclusive (no result: CtBP-E1A blk)
N#Cc1ccccc1S(=O)(=O)N1CCN(S(=O)(=O)c2ccc3c(c2)OCCO3)CC1	none (no result: Six1-Eya2 inh, HP1b chromo inh, BAZ2B block, CtBP-E1A blk, G9a inh)
CCC(Sc1nc(-c2ccccc2)[nH]c1S(=O)(=O)c1ccc(C)cc1)C(=O)O (stereo not given)	G9a inh 12.6µM (no result: Six1-Eya2 inh, CtBP-E1A blk)
C#CCOCCOCCOCCNc1nc(N2CCN(C(=O)[C@H](CCCCN)n3cc(C(N)CO)nn3)CC2)nc(N2CCN(C(=O)[C@H](CCC(=O)O)n3cc(C(N)[C@H](C)CC)nn3)CC2)n1 (stereo not given in full)	BAZ2B block 40µM, G9a inh inconclusive (no result: Six1-Eya2 inh, HP1b chromo inh, JMJD2A Tudor, CtBP-E1A blk)
CC(=O)N1CCN(S(=O)(=O)c2ccc(C)cc2)C1c1ccc(N(C)C)cc1 (stereo not given)	JMJD2A Tudor inconclusive
Cc1ccc(/C=N/n2cnnc2)s1	none
Clc1ccc(N2COC3c4cccc5cccc(c45)C32)cc1 (stereo not given)	none
CC(Sc1nc2ccccc2[nH]1)C(=O)Nc1ccccc1F (stereo not given)	none
Cc1cc(/C=C2\SC(=S)N(Cc3ccco3)C2=O)c(C)n1-c1cccnc1	BAZ2B block 12.6µM, G9a inh inconclusive
COC(=O)C(Cc1c[nH]c2ccccc12)NC(=O)C(=O)c1c[nH]c2ccccc12 (stereo not given)	JMJD2A Tudor inconclusive, BAZ2B block inconclusive, G9a inh 32µM
COc1ccccc1CNc1nc(=S)[nH]c2cc(OC)c(OC)cc12	Six1-Eya2 inh -80.7, CtBP-E1A blk -85.3, G9a inh 79.4µM
CCc1ccc(CNC(=O)C2CCN(c3nnc(-n4c(C)ccc4C)s3)CC2)cc1	none (no result: Six1-Eya2 inh, CtBP-E1A blk)
CC(=O)c1c(C)[nH]c(-c2ccccc2)c1C	JMJD2A Tudor inconclusive, BAZ2B block 50µM
COc1cccc(CNC(=O)C(C)n2ncn3cccc3c2=O)c1OC (stereo not given)	BAZ2B block inconclusive, G9a inh inconclusive (no result: Six1-Eya2 inh, CtBP-E1A blk)
CC(=O)c1cccc(OCc2cc(C(=O)N(C)CCC3CCOCC3)no2)c1	G9a inh 45µM
O=C1NC(=S)SC1=Cc1ccccc1C(=O)O	CtBP-E1A blk inconclusive (no result: HP1b chromo inh, JMJD2A Tudor, BAZ2B block, G9a inh)
N[C@@H](Cc1c[nH]c2ccccc12)C(=O)O	BAZ2B block 50µM, G9a inh 8.4µM! (no result: Six1-Eya2 inh, HP1b chromo inh, JMJD2A Tudor, CtBP-E1A blk)
C/C=C/c1ccc(OCCn2cncn2)c(OC)c1	HP1b chromo inh inconclusive, JMJD2A Tudor 40µM, BAZ2B block 50µM, G9a inh 14µM
C#CCOCCOCCOCCNc1nc(N2CCN(C(=O)Cn3cc(CCO)nn3)CC2)nc(N2CCN(C(=O)[C@H]([C@@H](C)O)n3cc(CCCCN)nn3)CC2)n1	G9a inh 79µM
COc1ccc(S(=O)(=O)N2CCCC(C(=O)NCc3ccccn3)C2)cc1 (stereo not given)	none
CC/C(=N/Nc1cccc(C)c1)c1cnnc(SC)n1	JMJD2A Tudor 56µM, G9a inh 7.1µM
O=S(=O)(Nc1ccc(O)c(Sc2nc3ccccc3s2)c1)c1cccc2ccccc12	G9a inh 45µM
CCC(=O)Nc1ccc2c(c1)C(=O)N(C)C2=O	none
CCn1c(CSc2n[nH]c(N)n2)nc2cc(C(=O)O)ccc21	JMJD2A Tudor inconclusive, BAZ2B block inconclusive, G9a inh 40µM
N#CC1=C(c2ccccc2)/C(=C/c2ccccc2)OC1=O	HP1b chromo inh inconclusive, JMJD2A Tudor inconclusive, BAZ2B block 22.4µM, G9a inh 12.6µM
CCN(CC(=O)Nc1ccccc1OC)C(=O)c1ccc2[nH]c3c(c2c1)CC(C)CC3 (stereo not given)	JMJD2A Tudor inconclusive, BAZ2B block inconclusive
CCc1ccc(OCCOCC(O)CNC(C)CC)cc1 (stereo not given)	G9a inh inconclusive
CCOC(=O)c1[nH]c(C)c(/C(O)=C2\C(=O)C(=O)N(CCCN(CC)CC)C2c2cccnc2)c1C (stereo not given)	none (no result: BAZ2B block, G9a inh)
O=C(OCc1ccc(Br)cc1)c1cccnc1	none (no result: G9a inh)
